Reference: ChEMBL document CHEMBL1961873, “Compounds: GSK PKIS; Assays: Nanosyn kinase panel” (2012)

Tests used:
[1] = target: RAC-alpha serine/threonine-protein kinase (Homo sapiens) (UniProt P31749); conditions: at 0.1 µM
[2] = target: RAC-alpha serine/threonine-protein kinase (Homo sapiens) (UniProt P31749); conditions: at 1 µM
[3] = target: RAC-beta serine/threonine-protein kinase (Homo sapiens) (UniProt P31751); conditions: at 0.1 µM
[4] = target: RAC-beta serine/threonine-protein kinase (Homo sapiens) (UniProt P31751); conditions: at 1 µM
[5] = target: RAC-gamma serine/threonine-protein kinase (Homo sapiens) (UniProt Q9Y243); conditions: at 0.1 µM
[6] = target: RAC-gamma serine/threonine-protein kinase (Homo sapiens) (UniProt Q9Y243); conditions: at 1 µM
[7] = target: G protein-coupled receptor kinase 6 (Homo sapiens) (UniProt P43250); conditions: at 0.1 µM
[8] = target: G protein-coupled receptor kinase 6 (Homo sapiens) (UniProt P43250); conditions: at 1 µM
[9] = target: T1, Rhodopsin kinase GRK7 (Homo sapiens) (UniProt Q8WTQ7); conditions: at 0.1 µM
T1 sequence (whole entry): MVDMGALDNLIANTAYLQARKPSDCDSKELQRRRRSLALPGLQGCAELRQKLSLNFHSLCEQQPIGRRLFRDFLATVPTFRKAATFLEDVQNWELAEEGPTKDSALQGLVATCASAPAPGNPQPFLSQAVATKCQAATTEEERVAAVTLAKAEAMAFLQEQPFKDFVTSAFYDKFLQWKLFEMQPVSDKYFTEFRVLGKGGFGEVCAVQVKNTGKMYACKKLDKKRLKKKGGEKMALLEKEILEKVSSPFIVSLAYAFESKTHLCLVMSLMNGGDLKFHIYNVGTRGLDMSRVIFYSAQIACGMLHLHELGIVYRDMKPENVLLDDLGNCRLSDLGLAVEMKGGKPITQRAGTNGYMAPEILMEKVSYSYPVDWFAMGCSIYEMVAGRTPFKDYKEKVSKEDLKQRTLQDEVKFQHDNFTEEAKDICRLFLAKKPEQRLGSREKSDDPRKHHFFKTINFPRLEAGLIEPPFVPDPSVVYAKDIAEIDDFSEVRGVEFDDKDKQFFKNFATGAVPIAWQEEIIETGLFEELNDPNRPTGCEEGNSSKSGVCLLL

[10] = target: T1, Rhodopsin kinase GRK7 (Homo sapiens); conditions: at 1 µM

Sequence of RAC-alpha serine/threonine-protein kinase (Homo sapiens) (P31749 whole entry): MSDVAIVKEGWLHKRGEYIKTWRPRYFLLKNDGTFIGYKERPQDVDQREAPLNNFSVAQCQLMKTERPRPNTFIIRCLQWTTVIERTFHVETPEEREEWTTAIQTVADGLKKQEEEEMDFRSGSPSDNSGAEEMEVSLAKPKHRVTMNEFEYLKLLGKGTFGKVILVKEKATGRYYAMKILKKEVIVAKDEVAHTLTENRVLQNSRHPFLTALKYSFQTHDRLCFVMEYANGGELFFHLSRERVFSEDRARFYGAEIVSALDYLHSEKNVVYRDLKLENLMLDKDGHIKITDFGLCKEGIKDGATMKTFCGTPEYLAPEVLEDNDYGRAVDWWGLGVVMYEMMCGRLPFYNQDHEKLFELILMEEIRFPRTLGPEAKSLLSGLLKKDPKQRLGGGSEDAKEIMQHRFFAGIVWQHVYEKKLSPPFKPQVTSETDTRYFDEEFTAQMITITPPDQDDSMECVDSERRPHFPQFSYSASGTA
Sequence of RAC-gamma serine/threonine-protein kinase (Homo sapiens) (Q9Y243 whole entry): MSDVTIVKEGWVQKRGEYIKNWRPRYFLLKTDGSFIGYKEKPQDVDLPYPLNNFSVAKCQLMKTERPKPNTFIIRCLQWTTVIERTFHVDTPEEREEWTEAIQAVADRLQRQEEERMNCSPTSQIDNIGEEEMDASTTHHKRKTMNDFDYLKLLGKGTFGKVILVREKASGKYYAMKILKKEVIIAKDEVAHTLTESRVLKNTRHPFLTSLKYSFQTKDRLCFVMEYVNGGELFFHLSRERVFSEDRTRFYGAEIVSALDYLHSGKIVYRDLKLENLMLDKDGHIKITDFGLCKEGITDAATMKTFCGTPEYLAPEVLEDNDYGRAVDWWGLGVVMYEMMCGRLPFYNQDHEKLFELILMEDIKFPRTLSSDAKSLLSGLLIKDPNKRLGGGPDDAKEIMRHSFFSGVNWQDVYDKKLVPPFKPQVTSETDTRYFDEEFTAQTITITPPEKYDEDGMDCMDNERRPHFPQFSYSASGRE
Sequence of G protein-coupled receptor kinase 6 (Homo sapiens) (P43250 whole entry, looked up): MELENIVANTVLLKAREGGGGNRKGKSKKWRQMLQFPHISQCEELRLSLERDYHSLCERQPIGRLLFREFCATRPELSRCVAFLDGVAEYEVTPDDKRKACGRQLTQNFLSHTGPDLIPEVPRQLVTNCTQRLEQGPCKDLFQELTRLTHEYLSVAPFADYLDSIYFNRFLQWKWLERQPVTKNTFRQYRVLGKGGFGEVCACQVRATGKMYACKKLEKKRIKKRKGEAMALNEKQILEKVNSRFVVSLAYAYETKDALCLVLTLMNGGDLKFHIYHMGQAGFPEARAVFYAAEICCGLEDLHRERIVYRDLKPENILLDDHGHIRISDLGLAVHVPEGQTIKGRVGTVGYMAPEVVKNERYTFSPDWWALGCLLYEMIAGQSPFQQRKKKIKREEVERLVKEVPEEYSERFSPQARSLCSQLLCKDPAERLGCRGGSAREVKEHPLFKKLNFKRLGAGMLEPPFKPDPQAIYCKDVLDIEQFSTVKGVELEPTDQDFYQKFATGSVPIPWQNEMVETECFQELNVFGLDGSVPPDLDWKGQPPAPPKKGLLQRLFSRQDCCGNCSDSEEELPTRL
Sequence of RAC-beta serine/threonine-protein kinase (Homo sapiens) (P31751 whole entry): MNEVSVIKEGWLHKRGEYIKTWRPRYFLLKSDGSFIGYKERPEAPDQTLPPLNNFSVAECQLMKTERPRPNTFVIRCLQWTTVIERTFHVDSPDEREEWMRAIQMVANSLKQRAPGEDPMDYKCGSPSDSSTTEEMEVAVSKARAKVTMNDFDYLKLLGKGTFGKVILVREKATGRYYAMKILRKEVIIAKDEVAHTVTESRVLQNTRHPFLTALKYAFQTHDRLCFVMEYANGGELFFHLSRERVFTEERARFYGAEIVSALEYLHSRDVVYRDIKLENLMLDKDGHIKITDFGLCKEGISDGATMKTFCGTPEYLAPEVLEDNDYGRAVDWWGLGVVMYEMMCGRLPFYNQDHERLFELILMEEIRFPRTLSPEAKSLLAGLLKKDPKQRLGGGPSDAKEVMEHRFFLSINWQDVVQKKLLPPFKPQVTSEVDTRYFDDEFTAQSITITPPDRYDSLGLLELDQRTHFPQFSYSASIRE

Row | Compound | inhibition [1] | inhibition [2] | inhibition [3] | inhibition [4] | inhibition [5] | inhibition [6] | inhibition [7] | inhibition [8] | inhibition [9] | inhibition [10]
1 | NS(=O)(=O)c1ccc(N/N=C2\C(=O)Nc3ccc(Cl)cc32)cc1 | 1.17% | 1.19% | 3.01% | 2.43% | 1.79% | 1.82% | 4.41% | 8.19% | 2.49% | 2.98%
2 | COC(=O)Nc1nc2cc(Oc3ccc(NC(=O)Nc4cccc(Br)c4)cc3)ccc2[nH]1 | 0.46% | 0.17% | 1.35% | 1.01% | 1.37% | -2.06% | 4.28% | 6.2% | 3.16% | 25.9%
3 | N#Cc1cccc(Nc2nccc(-c3cnn4ncccc34)n2)c1 | 0.4% | 1.36% | 1.11% | 1.66% | 3.16% | 5.1% | 2.91% | 8.01% | 6.46% | 21.6%
4 | CCOc1nccc2c1nc(-c1nonc1N)n2CC | 0.82% | 1.86% | 1.97% | 1.44% | 0.46% | 1.25% | 4.85% | 18.1% | 3.99% | 8.26%
5 | CS(=O)(=O)Nc1cccc(-c2ccc3c(NC(=O)C4CC4)n[nH]c3c2)c1 | 0.47% | -0.39% | 0.26% | 0.15% | 0.35% | -2.8% | 1.58% | -0.72% | 0.25% | 2.21%
6 | COc1cc(/C=N/Nc2ncnc3c2cnn3C(C)C)ccc1O | -0.05% | -2.56% | 0.47% | -1.58% | 0.98% | -1.46% | 4.24% | 77.6% | 1.66% | 7.37%
7 | Cc1cc(Cl)cc2c1NC(=O)C2=NNc1ccc(S(N)(=O)=O)cc1 | 0.38% | 0.03% | 0.6% | 1.11% | 0.3% | 0.71% | 7.71% | 11% | 5.48% | 13.2%
8 | COc1ccc2ncnc(Nc3ccc(OCc4ccccc4)cc3)c2c1 | 0.35% | -0.14% | 0.26% | 0.34% | 0.84% | 1.52% | 1.69% | 5.27% | 2.31% | 6.57%
9 | c1ccc(Cc2nc3ccc(Nc4ncnc5ccccc45)cc3[nH]2)cc1 | 0.62% | 0.65% | 1.38% | 1.4% | 1.19% | 0.88% | 3.39% | 3.05% | 0.46% | -1.96%
10 | Cc1nc(-c2ccccc2)n2nc(NCCCN3CCOCC3)ncc12 | 0.61% | 0.11% | 0.45% | 2.03% | 0.57% | 4.13% | 3.41% | 0.49% | 5.84% | 2.44%
11 | Nc1ccc(C#Cc2cncnc2Nc2ccc(OCc3cccc(F)c3)c(Cl)c2)cc1 | 0.15% | 1.42% | 1.06% | 1.24% | 0.3% | 2.19% | 0.63% | 0.83% | 5.58% | 1.26%
12 | CCCN1CCCC(c2ccc(Nc3nc(Nc4cc(F)ccc4C(N)=O)c4cc[nH]c4n3)c(OC)c2)C1 (stereo not given) | 0.39% | 0.27% | 1.85% | 1.92% | 0.52% | 2.18% | 5.66% | 25.3% | 3.88% | 16.6%
13 | Cc1ccc2c(-c3ccnc(Nc4cccc(C(F)(F)F)c4)n3)c(-c3ccccc3)nn2n1 | 0.89% | 1.19% | 0.8% | 2.31% | 0.73% | 4.19% | 2.15% | 2.48% | 10.5% | 3.2%
14 | NS(=O)(=O)c1ccc(-c2cc3ccncc3cc2OCc2ccccc2)cc1 | 0.08% | 0.83% | 1.46% | 1.66% | 0.51% | 2.2% | 2.02% | 8.2% | 1.52% | 6.27%
15 | NC(=O)c1sc(-n2cnc3ccccc32)cc1OCc1ccccc1Br | 1.72% | 1.07% | 0.68% | 3.59% | 1.82% | 4.09% | 1.41% | 3.01% | 9.12% | 4.5%
16 | CCn1c(-c2nonc2N)nc2c(C#CC(C)(C)O)nc(OCCNC)cc21 | 20.8% | 67.4% | 33.1% | 75.3% | 23.1% | 68.2% | 4.94% | 3.62% | 9.11% | 2.53%
17 | Nc1nccc(-c2c(-c3ccc(F)cc3)ncn2CCCN2CCOCC2)n1 | 1.68% | 1.55% | 2.52% | 0.79% | 1.64% | 3.69% | 4.54% | 5.62% | 2.89% | 8.32%

Row | Compound | inhibition [1] | inhibition [2] | inhibition [3] | inhibition [4] | inhibition [5] | inhibition [6] | inhibition [7] | inhibition [8] | inhibition [9] | inhibition [10]
18 | CCS(=O)(=O)c1ccc(OC)c(Nc2nccc(N(C)c3ccc4c(C)n[nH]c4c3)n2)c1 | 1.44% | 1.19% | 1.01% | 2.53% | 0.55% | 2.78% | -0.58% | 1.67% | 9.6% | 1.83%
19 | Nc1nccc(C#Cc2cncnc2Nc2ccc(OCc3cccc(F)c3)c(Cl)c2)n1 | 1.34% | 0.92% | 1.52% | 1.54% | 2.87% | 1.85% | 1.35% | -4.58% | 4.51% | 1.2%
20 | C[C@@H](Oc1cc(-n2cnc3ccc(OC[C@@H](O)CO)cc32)sc1C(N)=O)c1ccccc1Cl | -0.94% | -0.9% | -0.48% | -0.32% | 0.07% | -0.44% | 1.08% | 4.23% | -4.63% | 3.37%
21 | Cc1ccc(O)cc1Nc1ccnc2ccc(S(C)(=O)=O)cc12 | 0.79% | 0.22% | 2.36% | 1.9% | 1.87% | 4.72% | 6.06% | 7.8% | 3.42% | 9.64%
22 | Oc1cccc(-c2nc(-c3ccccc3)[nH]c2-c2ccncc2)c1 | -0.1% | 1.39% | 2.18% | 2.47% | 0.82% | 3.85% | 6.53% | 4.9% | 1.3% | -0.71%
23 | CN(C)c1cc2c(Nc3ccc4c(cnn4Cc4ccccc4)c3)ncnc2cn1 | 0.51% | 0.62% | 2.07% | 1.16% | 0.46% | 1.23% | 3.25% | 3.36% | 2.54% | 3.15%
24 | COc1cc2ncnc(Nc3ccc(C)c(O)c3)c2cc1OC | 0.49% | 0.96% | 1.99% | 1.77% | 1.98% | 1.76% | 6% | 5.91% | 4.99% | 7.5%
25 | ON=C1CCc2cc(-c3nc(C4CCNCC4)[nH]c3-c3ccncc3)ccc21 | 0.07% | -0.21% | 0.72% | -1.73% | -0.56% | 0.98% | 0.43% | -2.74% | -0.92% | 1.83%
26 | COC(=O)c1ccc2c(c1)C(=Cc1cc(Br)c(O)c(Br)c1)C(=O)N2 | 0.91% | 0.66% | 0.67% | 1.05% | 1.09% | 2.88% | 7.82% | 43.5% | 12.8% | 28.4%
27 | c1ccc(Nc2ncc(-c3ccccc3)o2)cc1 | 1.4% | 0.83% | 0.54% | 2.99% | 1.75% | 3.46% | 4.61% | 4.8% | 9.62% | 4.71%
28 | COc1ccc(-c2nn3ncccc3c2-c2ccnc(Nc3cccc(C(F)(F)F)c3)n2)cc1 | 0.68% | 0.72% | 1.23% | 1.84% | 0.37% | 1.95% | 3.32% | 2.16% | 5.25% | 1.87%
29 | CC(C)c1ccc2c(c1)NC(=O)/C2=N/Nc1ccc(S(N)(=O)=O)cc1 | -0.05% | -0.49% | -0.37% | 0.73% | -0.27% | 4.41% | -0.59% | -0.78% | 2.96% | -0.57%
30 | Cc1ccc(NC(=O)CC2CC2)cc1-c1ccc(C(=O)NCC2CC2)cc1 | 0.17% | 0.7% | 1.47% | 1.58% | 1.47% | 1.65% | 2.05% | 6.65% | 0.94% | 0.75%
31 | CN(C)C(=O)O[C@H]1CN[C@H](C#Cc2cc3ncnc(Nc4ccc(OCc5cccc(F)c5)c(Cl)c4)c3s2)C1 | 0.44% | 1.13% | 1.82% | 1.59% | 1.22% | -1.3% | 3.73% | 0.78% | 2.97% | 8.33%
32 | Cc1cc(-c2ccccn2)cc(C)c1/C=C/c1cncc(-c2nn[nH]n2)c1 | 1.14% | 0.85% | 0.53% | 1.57% | 2.14% | 2.17% | 5.67% | 1.26% | 9.3% | 7.66%
33 | Nc1nccc(-c2c(-c3ccc(F)cc3)nn3cc(C(F)(F)F)ccc23)n1 | 0.02% | -0.66% | -0.52% | 0.01% | 0.2% | -5.93% | -1.46% | -0.24% | 3.74% | 4.14%
34 | C[C@@H](Oc1cc(-n2cnc3ccc(OCC4CCN(C)CC4)cc32)sc1C(N)=O)c1ccccc1C(F)(F)F | -0.94% | -1.34% | -1.9% | -0.71% | -1.91% | 1.79% | -1.55% | -1.03% | 2.15% | -2.25%
